Measurements reported in the supplement of paper PMC9135407.
“And” between values parts separate entries of the source, which are not always exact repeats. Equal entries are not always repeated. Structures can show the parent of a compound that is named as a salt. The campaign covered roughly 5,800 compounds. About 620 (11%) showed activity. The sample as a whole holds a higher share of actives than the screen did. Unmarked numbers belong to inactive results.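 Rule for the calls: active = score above a cut-off or among the top three wells of a plate; in these data no inactive exceeds 0.85.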

Tested on: primary human hepatic stellate cells (donor 1)
Test: scaled lipid accumulation score (0 = DMSO-like, 1 = nortriptyline-like); higher = stronger HSC inactivation (lipid re-accumulation), active = hit call of the paper
Settings: 48 h
Experimental: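 Primary lipid accumulation screen in primary human hepatic stellate cell myofibroblasts (donor 1, passage 8) in 384-well plates. 100 nL of library compound was pin-transferred into 30 µL medium in duplicate, and cells were treated for 48 h. The 'Scaled' score combines distance from plate baseline, toxicity and reproducibility penalties, and is normalised to nortriptyline (positive) and DMSO (negative) controls on each plate. A hit is defined as scaled >0.85 or among the top 3 wells per plate.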

[1] = library stock concentration: 1 mM
[2] = library stock concentration: 10 mM

CCCCC/C=C\C/C=C\C/C=C\C/C=C\CCCC(=O)NOCCO [oxy-Arachidonoyl Ethanolamide]
scaled lipid accumulation score [1]: 0.014

C[C@H](N)C(=O)N[C@@H](C)C(=O)N[C@@H](Cc1ccccc1)C(=O)CCl
scaled lipid accumulation score (library stock concentration: 14.7 mM): 0.708

CC(=O)O[C@@]12C[C@@H](C)[C@@]3(O)[C@@H](C=C(CO)C[C@]4(O)C(=O)C(C)=C[C@@H]34)[C@@H]1C2(C)C [Prostratin]
scaled lipid accumulation score [1]: 0.583 (active)

CCCCCCCCCCCCCC(=O)O[C@@H]1[C@@H](C)[C@@]2(O)[C@@H](C=C(CO)C[C@]3(O)C(=O)C(C)=C[C@@H]23)[C@@H]2C(C)(C)[C@]12OC(C)=O [Phorbol 12-myristate 13-acetate] [listing 1 of 2 here]
scaled lipid accumulation score [2]: ≤ 0

CCCCCCCCCCCCCC(=O)O[C@@H]1[C@@H](C)[C@@]2(O)[C@@H](C=C(CO)C[C@]3(O)C(=O)C(C)=C[C@@H]23)[C@@H]2C(C)(C)[C@]12OC(C)=O [Phorbol 12-myristate 13-acetate] [listing 2 of 2 here]
scaled lipid accumulation score (library stock concentration: 8.1 mM): 0.934 (active)

CC(=O)O[C@@H]1CC[C@@]2(C)[C@@H](CC[C@@H]3[C@@H]2CC[C@]2(C)C(=O)CC[C@@H]32)C1 [Androsterone acetate]
scaled lipid accumulation score [2]: ≤ -0.027

C=CCN1CC[C@]23c4c5ccc(O)c4O[C@H]2/C(=N/N=C2\CC[C@@]4(O)[C@H]6Cc7ccc(O)c8c7[C@@]4(CCN6CC=C)[C@H]2O8)CC[C@@]3(O)[C@H]1C5 [Naloxonazine 2HCl]
scaled lipid accumulation score (library stock concentration: 3.1 mM): 0.144

N[C@@H]1C[C@H]1c1ccccc1.N[C@H]1C[C@@H]1c1ccccc1 [Tranylcypromine sulfate]
scaled lipid accumulation score (library stock concentration: 8.6 mM): ≤ 0 | scaled lipid accumulation score [2]: ≤ 0

N[C@@H]1C[C@H]1c1ccccc1.N[C@H]1C[C@@H]1c1ccccc1 [Tranylcypromine]
scaled lipid accumulation score (library stock concentration: 80 uM): ≤ 0 | scaled lipid accumulation score (library stock concentration: 400 uM): ≤ 0 | scaled lipid accumulation score (library stock concentration: 2 mM): ≤ 0 | scaled lipid accumulation score [2]: ≤ 0 | scaled lipid accumulation score (library stock concentration: 15 mM): ≤ -0.003

C=C(C)[C@@H]1CCC(C)=C[C@H]1C1=C(O)C(=O)C(CCCCC)=CC1=O
scaled lipid accumulation score [1]: 0.055

CC1=C2C(=CO[C@H](C)[C@H]2C)C(O)=C(C(=O)O)C1=O [Citrinin]
scaled lipid accumulation score [2]: ≤ 0

Cn1c2cccc(=O)c-2nc2ccccc21 [Pyocyanin]
scaled lipid accumulation score [1]: ≤ 0

CC(=O)OC1CN2CCC1CC2 (stereo unspecified)
scaled lipid accumulation score [2]: 0.001

CCCCC/C=C\C/C=C\C/C=C\C/C=C\CCCC(=O)NC1CC1 [Arachidonoyl Cyclopropylamide]
scaled lipid accumulation score [1]: ≤ 0

CN(C(=O)Cc1ccccc1)C(CN1CCCC1)c1ccccc1 (stereo unspecified) [N-MPPP Hydrochloride]
scaled lipid accumulation score [2]: 0.172

CN(C(=O)Cc1ccc(Cl)c(Cl)c1)C(CN1CCCC1)c1cccc(OCC(=O)O)c1 (stereo unspecified) [ICI 204,448 hydrochloride]
scaled lipid accumulation score [2]: 0.053

CN(C(=O)Cc1ccc(Cl)c(Cl)c1)[C@H](CN1CCCC1)c1ccccc1.Cl [ICI-199,441 hydrochloride]
scaled lipid accumulation score [2]: 1.58 (active)

CCCCCc1cc(O)c2c(c1)OC(C)(C)C1CCC(C(=O)O)=CC21 (stereo unspecified) [Tetrahydrocannabinol-7-oic acid]
scaled lipid accumulation score [1]: ≤ -0.021

COc1cc(CNC(=O)CCCCCCC(C)C)c(I)cc1O
scaled lipid accumulation score [1]: ≤ 0

COc1cc2c3cc1Oc1cc(ccc1O)C[C@@H]1c4c(cc(OC)c(O)c4Oc4cccc(c4)C[C@@H]3N(C)CC2)CC[N+]1(C)C [Tubocurarine chloride pentahydrate (+)]
scaled lipid accumulation score: 0.039

COc1ccc2[nH]c3c(c2c1)CCNC3 [6-Methoxy-1,2,3,4-tetrahydro-9H-pyrido[3,4b] indole]
scaled lipid accumulation score [2]: 0.691

O=c1ccc2[nH]cc(C3=CCNCC3)c2[nH]1
scaled lipid accumulation score [2]: 0.084 and ≤ -0.006

CCCOc1ccc2[nH]cc(C3=CCNCC3)c2n1
scaled lipid accumulation score [2]: 0.748

COc1ccc2[nH]cc(C3=CCNCC3)c2c1.COc1ccc2[nH]cc(C3=CCNCC3)c2c1.O=C(O)CCC(=O)O
scaled lipid accumulation score [2]: 1.68 (active)

N#Cc1ccc(N2CCN(C(=O)COc3ccc4[nH]cc(CCN)c4c3)CC2)cc1 [Donitriptan hydrochloride]
scaled lipid accumulation score [2]: ≤ 0

CN1CC[C@@H]2CN3CCc4cccc(c43)[C@@H]2C1 [SDZ SER 082 fumarate]
scaled lipid accumulation score [2]: ≤ -0.006

CCCCCC(=O)N[C@H]1CCOC1=O [N-hexanoyl-L-Homoserine lactone]
scaled lipid accumulation score [1]: ≤ 0

CO[C@H](C/C=C\C=C\CC/C=C/C[C@H](C)/C=C/C(=C\C(=O)O)CC(=O)O)/C(C)=C\C=C(/C)C(=O)O [Bongkrekic acid]
scaled lipid accumulation score [1]: ≤ -0.014

N#CC(C#N)=Cc1ccc(O)cc1 [Tyrphostin-8]
scaled lipid accumulation score (library stock concentration: 29.4 mM): ≤ -0.012

CC(Cc1ccc(OCC(=O)O)cc1)NCC(O)c1cccc(Cl)c1 (stereo unspecified)
scaled lipid accumulation score [2]: 0.056

COc1cc2c(cc1O)C(CCc1ccc(Cl)cc1)N(C)CC2.Cl (stereo unspecified)
scaled lipid accumulation score [2]: 0.872 (active)
